# PubChem BioAssay AID489025 (Southern Research Specialized Biocontainment Screening …, 2010)
# The whole screen tested about 2,300 compounds, of which about 790 (34%) were called active. The rule behind the calls is not given here. This is one part of the list. Measured potencies and affinities stand elsewhere.
# Assay: THP-1 cell cytotoxicity, dose response, cytotoxicity control for non-replicating M. tuberculosis project (AID 489025)
# Details: THP-1 cell viability; series mostly up to 40 µM
row,SMILES,outcome
1,Cc1ccc2nc(CCc3nc4ccc(C)cc4[nH]3)[nH]c2c1,inactive
2,O=C(COC(=O)CC1CCCC1)Nc1ccc(Cl)cn1,inactive
3,CCOc1ccc(OCC(=O)Nc2ccc(OC)cc2)cc1,inactive
4,CCOC(=O)c1nn(-c2ccccc2)c2nc(Nc3ccccc3)cc(=O)n12,inactive
5,CC(=O)c1ccc(OC(=O)c2ccc(-n3nc(C)cc3C)cc2)cc1,inactive
6,Cc1cc(C)n(-c2ccc(C(=O)Oc3ccc4c(c3)OCO4)cc2)n1,inactive
7,O=C(OCc1c(Cl)cccc1Cl)c1ccccn1,inactive
8,CCCN1C(=O)S/C(=C\c2ccc(N3CCOCC3)o2)C1=O,inactive
9,COc1ccc2oc(=O)c(/C(C)=N/NC(=O)c3ccncc3)cc2c1,inactive
10,C/C(=N\Nc1ccc(Cl)cc1)c1c(O)cc(C)oc1=O,inactive
11,COc1cccc(C(=O)C2CCCN(CC3=Cc4cc(OC)ccc4OC3)C2)c1 (stereo unspecified),inactive
12,CCn1cc(C(=O)NC(C)C23CC4CC(CC(C4)C2)C3)cn1 (stereo unspecified),inactive
13,O=C(c1ccc(Cl)cc1)c1nnc(-c2ccncc2)o1,inactive
14,O=C(CCc1ccccc1F)N1CCN(c2ccccc2)CC1,inactive
15,Cc1ccc(S(=O)(=O)N2CCC(C(=O)OCc3ccccc3)CC2)cc1C,inactive
16,O=C(OCC(=O)N1CCN(c2ccccc2)CC1)c1ccc2ccccc2n1,inactive
17,O=C(OCC(=O)N1CCN(c2ccccc2)CC1)c1ccc(Cl)cc1[N+](=O)[O-],inactive
18,CC(NC(=O)COc1ccccc1F)C1CC2CCC1C2 (stereo unspecified),inactive
19,O=C(NCCc1ccccc1)c1nc(-c2cccs2)no1,inactive
20,Cc1ccc(CNCc2cc(Cl)ccc2O)cc1,inactive
21,CCOC(=O)Nc1cccc(OCC(=O)Nc2ccccc2OC)c1,inactive
22,COc1ccc(NC(=O)COc2ccccc2)cc1Cl,inactive
23,CC(Cc1ccccc1Sc1ccccc1)N(C)C (stereo unspecified),inactive
24,CCOc1ccccc1NC(=O)COn1nnc2ccc(Cl)cc21,inactive
25,CCOc1cccc2cc(C(=O)Nc3nccs3)c(=O)oc12,inactive
26,OC(C#CCN1CCOCC1)c1cccs1 (stereo unspecified),inactive

row,SMILES,outcome
1,Cc1[nH]nc2c1C(c1ccc(OC(=O)c3ccco3)cc1)C(C#N)=C(N)O2 (stereo unspecified),inactive
2,CCOC(=O)CN1NC2(CCCC(C)C2)NC1=S (stereo unspecified),inactive
3,CCOC(=O)c1cc(-c2csc(COc3ccccc3Cl)n2)on1,inactive
4,COCCOC(=O)c1c(C)oc2ccc(OC(=O)c3ccco3)cc12,inactive
5,CC(=O)N1CCN(C(=O)CC2OC(=O)c3ccccc32)CC1 (stereo unspecified),inactive
6,COCCn1c(C)cc(C(=O)COC(=O)c2ccc(Br)o2)c1C,inactive
7,CCCN1C(=O)SC(CC(=O)Nc2ccccc2)C1=O (stereo unspecified),inactive
8,CNc1nnc(Sc2ncccc2[N+](=O)[O-])s1,inactive
9,Nc1nnc(Sc2ncccc2[N+](=O)[O-])s1,inactive
10,COc1ccc(OCCSc2nnc(Cc3cccc4ccccc34)n2N)cc1,inactive
11,O=C(c1ccccc1)n1c(=O)c(F)cn(COCCBr)c1=O,inactive
12,O=C(Cn1cc([N+](=O)[O-])nc1[N+](=O)[O-])N1CCN(c2ccccc2)CC1,inactive
13,CCOC(=O)C(Nc1ccc2ccccc2c1)C(=O)OCC,inactive
14,Cc1nnc(NC(=O)c2ccc3ccccc3c2)o1,inactive
15,COc1cccc(NC(=O)c2cc3ccccc3oc2=O)c1,inactive
16,O=c1oc2ccccc2c2c1nc(C(F)(F)F)n2-c1ccccc1,inactive
17,COC(=O)CN(C#N)c1nc(SC)nc(N(C)C)n1,inactive
18,Cc1ccc(N2NC(=O)/C(=C/C=C/c3ccco3)C2=O)cc1C,inactive
19,O=C(NC(=S)Nn1cnc2c(cnn2-c2ccccc2)c1=O)c1ccccc1,inactive
20,CCOC(=O)Cn1c2ccc(F)cc2c2nc(C)sc21,inactive
21,Cc1nnc(N/N=C/c2ccc(Br)cc2)n1N,inactive
22,Cc1ccccc1OCC(=O)OCC(=O)c1ccc[nH]1,inactive
23,CC1(CCc2ccc3c(c2)OCO3)NC(=O)c2ccccc2N1 (stereo unspecified),inactive
24,O=C(COc1ccc(Br)cc1)N/N=C1/SCC(=O)N1Cc1ccco1,inactive
25,CCc1nnc(N/N=C/c2c(F)cccc2Cl)n1N,inactive
26,O=C(N/N=C1\CCCc2c1[nH]c1ccc(Cl)cc21)c1ccncc1,inactive

row,SMILES,outcome
1,Cc1ccsc1/C=N/NC(=O)c1ccncc1,inactive
2,COc1ccc(C(C)=O)cc1COC(=O)c1ccc2ccccc2n1,inactive
3,c1nc2n(n1)C1=C(CCCC1)C1(CCCCC1)N2,inactive
4,CN(C)S(=O)(=O)c1ccc(C(=O)Oc2ccccc2)cc1,inactive
5,Cc1ccc(NC(=O)CN(C)CC(=O)Nc2ccc(F)c(Cl)c2)cc1,inactive
6,CCOc1ccc(NC(=O)c2nnn(CC(=O)Nc3ccccc3OC)c2N)cc1,inactive
7,CCOC(=O)c1ccc(NC(=O)NS(=O)(=O)c2ccc(C)cc2)cc1,inactive
8,CC1CCN(S(=O)(=O)c2cccc(C(=O)Oc3ccc([N+](=O)[O-])cc3)c2)CC1,inactive
9,CC(C)C(=O)Nc1cccc(-c2nc3ccccc3c(=O)o2)c1,inactive
10,CCOC(=O)Cn1c(C)c(Br)c(=O)c2cccc(C)c21,inactive
11,CN(C)Cc1ccccc1Sc1ccc(Br)cc1,inactive
12,FC(F)(F)c1nc(SCc2ccc(Cl)cc2Cl)n[nH]1,inactive
13,Cc1ccccc1N1CCN(Cc2ccc([N+](=O)[O-])o2)CC1,inactive
14,O=[N+]([O-])c1ccc(CN2CCN(c3ccccc3Cl)CC2)o1,inactive
15,O=C(CN1CCCCC1)Nc1nnc(-c2ccc([N+](=O)[O-])cc2)s1,inactive
16,COC(=O)COc1ccc(S(=O)(=O)N2CCN(c3ccccc3F)CC2)cc1,inactive
17,Cc1cc2cc(CNC(=O)C3CCCC3)ccc2n1C,inactive
18,O=C(CN1CCN(c2ccccc2)CC1)Nc1nnc(-c2ccccc2)s1,inactive
19,O=C(Oc1ccccc1)c1ccc(COC(=O)c2cnccn2)cc1,inactive
20,Cc1ccc(CNC(=O)c2cnccn2)cc1,inactive
21,COc1ccccc1C1=Nn2c(nnc2C2CCCCC2)SC1,inactive
22,O=C(Nc1ccc(Cl)cn1)C1COc2ccccc2O1 (stereo unspecified),inactive
23,O=c1oc(-c2cccs2)nc2c1cnn2-c1ccccc1,inactive
24,Cc1ccccc1Cn1cc(NC(=O)c2noc(C(C)C)c2[N+](=O)[O-])cn1,inactive
